A short description of experiment [1]: A549 cell cytotoxicity, dose response, cytotoxicity control, plate reader, cherry-pick, antagonist series (AID 743412).
Experiment [2] in a line: HepG2 cell cytotoxicity, dose response, cytotoxicity control, plate reader, cherry-pick, antagonist series (AID 743416).

Results with a measured potency or affinity are listed apart. A number with no mark means an inactive call. Calls of active or inactive are those of the source. How the calls were made is not given here.

This note sets out measurements from PubChem BioAssay.

On to `Cc1ccccc1S(=O)(=O)N1[C@H](C#N)[C@H](c2ccc(C#CC3CCCCC3)cc2)[C@H]1CO`, for which the compound was classed as inactive in experiment [1] and in experiment [2].
For the compound `Cc1cccc(-n2ncc3c(N(C)C4CCCCC4)ncnc32)c1`, the result in experiment [1] and in experiment [2] was inactive.
As for `CCN(CC)S(=O)(=O)c1cc(C(=O)OCC(=O)Nc2ccc(-c3nc4ccc(C)cc4s3)cc2)ccc1F`, the result in experiment [1] and in experiment [2] was inactive.
For `CC(C)(C)n1ncc2c(=O)n(CC(=O)OCc3ccccc3)cnc21`, the outcome in experiment [1] and in experiment [2] was inactive.
For `CCCCCc1ccc(-c2ccc(C(=O)O)cc2)nc1`, the result in experiment [1] and in experiment [2] was inactive.
Consider `O=C(O)c1ccc(N/N=C/c2ccc(OC(=O)c3cccc(Cl)c3)cc2)cc1`, for which the compound was classed as inactive in experiment [1] and in experiment [2].
In the case of `COc1cc(NC(=O)c2cccs2)c(C(=O)OCC(=O)c2cc(C)n(-c3ccccc3)c2C)cc1OC`, the call in experiment [1] and in experiment [2] was inactive.
On to `C[C@H](CO)N1C[C@H](C)[C@H](CN(C)C(=O)Nc2ccc(F)cc2)OCCCC[C@H](C)Oc2ccc(NC(=O)C3CCCCC3)cc2C1=O`, for which the compound was classed as inactive in experiment [1] and in experiment [2].
Turning to `O=C(O)c1ccc(N/N=C/c2ccc3ncccc3c2)cc1`, the compound was classed as inactive in experiment [1] and in experiment [2].
As for `Cn1cccc1C(=O)OCC(=O)Nc1ccc2c(c1)OCCO2`, the result in experiment [1] and in experiment [2] was inactive.
Regarding `COc1ccc(/C=C/C(=O)Nc2ccccc2C(=O)O)cc1OC`, the compound was called inactive in experiment [1] and in experiment [2].
On to `COc1cc(NC(=O)c2cccc3c(-c4cnn(C)c4)coc23)cc(OC)c1OC`, for which the compound was called inactive in experiment [1] and in experiment [2].
On to `Cc1cc(C(=O)Nc2ccc(N3CCCCC3)cc2)no1`, for which the outcome in experiment [1] and in experiment [2] was inactive.
For `Cc1ccc(C(=O)Nc2ccc3c(c2)OCCO3)c(Cl)c1`, the result in experiment [1] and in experiment [2] was inactive.
For `Cc1ccc(NC(=O)c2cnn(-c3ccccc3)c2C)cc1C`, the call in experiment [1] and in experiment [2] was inactive.
As for `COCCCNc1ccn2nc(-c3ccccc3)cc2n1`, the result in experiment [1] and in experiment [2] was inactive.
For `O=C(c1cc(-c2ccc(Cl)cc2Cl)on1)N1CCOCC1`, the outcome in experiment [1] and in experiment [2] was inactive.
`CN(c1ccccc1)S(=O)(=O)c1cccc(NC(=O)c2cc(=O)c3ccccc3o2)c1`: the call in experiment [1] and in experiment [2] was inactive.
On to `Nc1c(C(=O)Nc2cccc(C(=O)O)c2)sc2nc3c(cc12)CCCC3`, for which the compound was classed as inactive in experiment [1] and in experiment [2].
On to `O=C(COc1ccc2ccccc2c1)Nc1nccs1`, for which the compound was called inactive in experiment [1] and in experiment [2].
Consider `O=C(CN1CCOc2ccccc21)NCc1ccc(F)cc1`, for which the outcome in experiment [1] and in experiment [2] was inactive.
As for `Cc1cc(C(=O)CN2C(=O)c3ccccc3S2(=O)=O)c(C)n1C(C)C`, the compound was called inactive in experiment [1] and in experiment [2].
For `CCn1c(C)cc(C(=O)CN2C(=O)c3ccccc3S2(=O)=O)c1C`, the compound was classed as inactive in experiment [1] and in experiment [2].
Regarding `O=C(O)c1c2c(nc3ccccc13)/C(=C/c1ccc(O)cc1)CC2`, the compound was called inactive in experiment [1] and in experiment [2].
Consider `O=C(CN1C(=O)c2ccccc2S1(=O)=O)c1ccccc1F`, for which the outcome in experiment [1] and in experiment [2] was inactive.
`Clc1ccccc1/C=C/c1nc(-c2ccccn2)no1`: the call in experiment [1] and in experiment [2] was inactive.
For the compound `C=CCNc1nc(-c2cc3ccccc3o2)cs1`, the compound was called inactive in experiment [1] and in experiment [2].
With `CSc1nc2ccc(NC(=O)c3ccccn3)cc2s1`, the compound was called inactive in experiment [1] and in experiment [2].
Turning to `Cc1cc(C(=O)CSc2nnc(N)s2)c(C)n1Cc1cccs1`, the compound was called inactive in experiment [1] and in experiment [2].
As to `Cc1c(NC(=O)c2ccc(-c3ccccc3)cc2)cccc1C(=O)O`, the compound was classed as inactive in experiment [1] and in experiment [2].
Regarding `Cc1ccc2nc(-c3ccc(NC(=O)COC(=O)c4ccco4)cc3)sc2c1`, the compound was classed as inactive in experiment [1] and in experiment [2].
In the case of `Cc1ccnc(NC(=O)c2cccc(S(=O)(=O)N3CCN(c4ccccc4)CC3)c2)c1`, the outcome in experiment [1] and in experiment [2] was inactive.
On to `Cc1csc(NC(=O)c2ccc(OCC3CCCO3)cc2)n1` (stereo unspecified), for which the outcome in experiment [1] and in experiment [2] was inactive.
In the case of `O=C(c1cc(-c2ccc(Cl)cc2Cl)on1)N1CCCC1`, the call in experiment [1] and in experiment [2] was inactive.
With `Cc1ccc(C(=O)n2nc(-n3cccc3)c3c(C)cc(C)nc32)cc1`, the outcome in experiment [1] and in experiment [2] was inactive.
As to `O=C(O)c1ccc(-c2noc(-c3ccccc3Cl)n2)cc1`, the outcome in experiment [1] and in experiment [2] was inactive.
For the compound `O=C(O)c1ccc(Nc2nc3c(s2)CCCC3)cc1`, the outcome in experiment [1] and in experiment [2] was inactive.
In the case of `O=C(O)c1cccc(Nc2ccnc(Nc3cccc(C(=O)O)c3)n2)c1`, the compound was classed as inactive in experiment [1] and in experiment [2].
On to `COC(=O)c1ccc2nc(-c3cccc(N)c3)cn2c1`, for which the result in experiment [1] and in experiment [2] was inactive.
On to `O=C(NCCc1ccccc1)c1ccc2c(c1)OCO2`, for which the compound was classed as inactive in experiment [1] and in experiment [2].
Take `c1nc(CCO[C@H]2CCCCO2)cc2cc3c(cc12)OCO3`: the result in experiment [1] and in experiment [2] was inactive.
For the compound `CCCC(=O)N1CCCC(c2cc(C(=O)Nc3ccccc3)no2)C1` (stereo unspecified), the result in experiment [1] and in experiment [2] was inactive.
On to `CCS(=O)(=O)N1Cc2ccccc2CC1C(=O)Nc1nc2ccccc2s1` (stereo unspecified), for which the call in experiment [1] and in experiment [2] was inactive.
For the compound `COCCn1c(C)c(C)c2c(NCCc3ccccc3)ncnc21`, the compound was classed as inactive in experiment [1] and in experiment [2].
For `COc1cc(SC)ccc1C(=O)Nc1ncc(C)s1`, the outcome in experiment [1] and in experiment [2] was inactive.
As to `Cc1cc(C(=O)COC(=O)c2ccccc2O)c(C)n1CC1CCCO1` (stereo unspecified), the outcome in experiment [1] and in experiment [2] was inactive.
Turning to `O=C(Nc1ccc(Cl)c(S(=O)(=O)N2CCOCC2)c1)c1ccc2c(c1)OCCO2`, the compound was classed as inactive in experiment [1] and in experiment [2].
With `O=C(Nc1ccc(N2CCN(C(=O)c3ccc(Cl)cc3)CC2)cc1)c1cc2ccccc2o1`, the compound was called inactive in experiment [1] and in experiment [2].
As for `O=C(Nc1cccnc1)c1cc(-c2ccc3c(c2)OCO3)on1`, the outcome in experiment [1] and in experiment [2] was inactive.
Consider `CCOc1ccc(C(=O)Nc2cccc(C(=O)O)c2C)cc1Cl`, for which the call in experiment [1] and in experiment [2] was inactive.
With `CCOC(=O)c1cn2nc(N3CCCCC3)ccc2n1`, the call in experiment [1] and in experiment [2] was inactive.
On to `Cc1ccc(-c2nnc(-c3ccccc3Br)o2)cc1`, for which the compound was classed as inactive in experiment [1] and in experiment [2].
As for `c1ccc(-n2cnnc2SCc2cn3cccnc3n2)cc1`, the call in experiment [1] and in experiment [2] was inactive.
Consider `CN(C)c1ccc(C2NC(=O)c3ccccc3N2)cc1` (stereo unspecified), for which the compound was called inactive in experiment [1] and in experiment [2].
For the compound `Cc1ccc(C(=O)C2C(=O)C3CCC2C3)cc1` (stereo unspecified), the compound was called inactive in experiment [1] and in experiment [2].
As for `Cc1ccc(-c2cc(C(=O)N3CCOCC3)no2)cc1`, the outcome in experiment [1] and in experiment [2] was inactive.
In the case of `O=C(CN1C(=O)c2ccccc2S1(=O)=O)c1ccc2c(c1)OCCCO2`, the call in experiment [1] and in experiment [2] was inactive.
With `COCCn1c(C)cc(C(=O)CSc2nnnn2C2CCCC2)c1C`, the call in experiment [1] and in experiment [2] was inactive.
For `CCCCN(CCCNC(=O)c1ccc2c(c1)NC(=O)CN2C)c1ccccc1`, the compound was called inactive in experiment [1] and in experiment [2].
`CC(C)Nc1ncnc2c1cnn2-c1ccc(Cl)cc1`: the outcome in experiment [1] and in experiment [2] was inactive.
For the compound `Cc1cc(C(=O)COC(=O)c2cccn2C)c(C)n1Cc1ccco1`, the call in experiment [1] and in experiment [2] was inactive.
Take `COc1ccc(OCC(=O)Nc2nccs2)cc1`: the result in experiment [1] and in experiment [2] was inactive.
As to `O=C(Nc1cccc(O)c1)c1cc(-c2ccc3c(c2)OCO3)on1`, the compound was classed as inactive in experiment [1] and in experiment [2].
For the compound `Cc1ccc2nc(NC(=O)CCCC(=O)O)sc2c1`, the compound was called inactive in experiment [1] and in experiment [2].
As for `COc1cc(SC)ccc1C(=O)Nc1ccc(Cl)cn1`, the compound was called inactive in experiment [1] and in experiment [2].
In the case of `Cc1ccc(-c2nc(-c3ccncc3)no2)c(Cl)c1`, the compound was classed as inactive in experiment [1] and in experiment [2].
Consider `c1ccc(-n2ncc3c(N4CCCCC4)ncnc32)cc1`, for which the compound was called inactive in experiment [1] and in experiment [2].
Consider `CCc1nc(Sc2nnnn2-c2ccccc2)c2c3c(sc2n1)CCCC3`, for which the compound was called inactive in experiment [1] and in experiment [2].
